ADAM10 inh: inhibitors of human ADAM10; 370,000 compounds, 0.62% hits; recombinant ADAM10, EDANS/DABCYL FRET peptide cleavage, 3 h; AID 720582; inhibition, % at 7 µM;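 active = inhibition above a per-campaign cutoff equal to the mean of compounds falling between control-based bounds plus 3 SD, cut at about 20% in these data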
Target sequence (O14672 214-748 limits assumed): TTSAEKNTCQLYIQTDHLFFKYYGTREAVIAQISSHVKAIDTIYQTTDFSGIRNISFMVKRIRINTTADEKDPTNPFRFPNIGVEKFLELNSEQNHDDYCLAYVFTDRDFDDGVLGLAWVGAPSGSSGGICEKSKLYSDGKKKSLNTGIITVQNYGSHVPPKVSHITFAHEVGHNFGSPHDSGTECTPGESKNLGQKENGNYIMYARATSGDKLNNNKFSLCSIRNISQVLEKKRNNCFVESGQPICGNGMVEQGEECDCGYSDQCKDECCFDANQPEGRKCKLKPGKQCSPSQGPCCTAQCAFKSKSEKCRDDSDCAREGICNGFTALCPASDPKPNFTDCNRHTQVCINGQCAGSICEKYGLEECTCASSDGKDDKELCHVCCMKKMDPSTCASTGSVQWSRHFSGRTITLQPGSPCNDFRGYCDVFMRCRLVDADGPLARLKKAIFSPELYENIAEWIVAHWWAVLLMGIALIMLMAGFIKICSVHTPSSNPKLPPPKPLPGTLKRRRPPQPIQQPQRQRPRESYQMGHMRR
proKLK7 act: activates the human kallikrein-7 zymogen; AID 652039; purified proKLK7, EDANS-DABCYL substrate fluorescence; 100% is mature enzyme control, 0% vehicle; 370,000 compounds, 0.9% hits; activation, % at 7 µM;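 active = activation above the mean of all tested compounds plus 3 SD, computed per campaign excluding outliers beyond control limits, cut at about 13% in these data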
rRNA inh HTS: inhibitors of bacterial rRNA selective over humanized ribosomes | 350,000 compounds, 1.6% hits | E. coli WT GFP vs humanized-ribosome RFP mutants, fluorescence, 24 h; active compounds read low; DMSO median 0, no signal -100 | GFP signal change (wild-type ribosome), % (test concentration not listed);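 active = significant combined selectivity score with lowered wild-type GFP, culture density cut under 30%, mutant RFP and density less affected; inactive = any of these conditions unmet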
ADAM17 inh: ADAM17 inhibition, QFRET primary screen; inhibition, % at 6.95 µM; recombinant ADAM17, EDANS/DABCYL FRET peptide cleavage; 370,000 compounds, 0.83% hits;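 active = inhibition above the mean of compounds lying between control limits plus 3 SD, set per campaign, cut at about 8.5% in these data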
FGF22 binding: FGF22 (human) thermal shift binding; recombinant FGF22 thermal shift, SYPRO orange fluorescence; percent of sucrose octasulfate shift, DMSO zero; activity (Tm shift, normalised), % at 9.99 µM; 340,000 compounds, 1.5% hits;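 active = mean Tm shift, scaled 0 neutral to 100 positive control, at about 1.3% or above, every replicate too, limit read from the data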
A number is an active result; . = inactive; / = no result shown. Only some compounds are listed: those with a hit (about 3.8% of all), similar ones and a draw of the others.

SMILES	ADAM10 inh	proKLK7 act	rRNA inh HTS	ADAM17 inh	FGF22 binding
O=C(C[C@@H]1CC[C@H]2[C@@H](COC[C@H](O)CN2C(=O)c2ccccn2)O1)NC1CCC1	/	/	.	/	.
O=C(NCc1cccnc1)C(=O)Nc1nc(C23CC4CC(CC(C4)C2)C3)cs1	.	.	-26.6	.	.
Cc1onc(-c2c(Cl)cccc2Cl)c1C(=O)Nc1ccc2c(c1)OCO2	.	.	-22	.	.
CCOC(=O)NC(=O)COC(=O)CCCSc1nc2ccccc2s1	.	.	-26.6	.	.
Cc1c(/C=N\NC(=O)c2c[nH]c3ccccc23)cnn1C	.	.	/	.	44
O=C(NNS(=O)(=O)c1cccc(Cl)c1)c1cc(-c2ccc(F)cc2)nc2ccccc12	.	.	-19	.	.
CN(CC(=O)O)S(=O)(=O)c1cc(Cl)ccc1Cl	.	.	.	.	.
Cc1ccc(C(=O)N2CCN(c3ncnc4c(C)csc34)CC2)cc1	.	.	.	.	.
O=C(COC(=O)c1ccc(-c2ccc([N+](=O)[O-])cc2)o1)NC(=O)NC1CCCCC1	.	.	-33	.	.
O=C1c2ccccc2NC(c2cccc(F)c2)N1Cc1ccccc1 (stereo unspecified)	.	.	.	.	.
S=C(Nc1ccc2nsnc2c1)NC1CCCCC1	.	.	-44.0	.	.
CC(C)NC(=O)N1CC2(C1)[C@@H](c1ccccc1)[C@H](CO)N2C(=O)C1CC1	/	/	.	/	/
O=C1c2ccccc2NC(c2cccc([N+](=O)[O-])c2)N1CCc1ccccc1 (stereo unspecified)	.	.	-20.5	.	.
COc1ccc(-c2cn(CC[C@H]3CC[C@@H](NC(=O)Nc4ccc(F)cc4)[C@@H](CO)O3)nn2)cc1	/	/	.	/	.
C[C@H](CO)N1C[C@H](C)[C@@H](CN(C)C(=O)Nc2ccccc2)Oc2ncc(-c3ccccc3)cc2C1=O	/	/	.	/	.
COc1ccc(O)c(/C=N/Nc2nc(Nc3ccccc3)nc(-n3nc(C)cc3C)n2)c1	.	.	/	10.8	/
COc1ccc(C2c3ccsc3CCN2C(C)=O)cc1 (stereo unspecified)	.	.	.	.	.
Cc1ccc(S(=O)(=O)N2CCCCC2)cc1NC(=O)COc1ccccc1F	.	.	.	.	43.2
Cn1c(=O)c2c(ncn2CC(COCc2ccc(Cl)cc2)OCc2ccc(Cl)cc2)n(C)c1=O (stereo unspecified)	.	.	/	.	/
Nc1nc(-c2ccc(Oc3ccccc3)cc2)cs1	.	.	.	.	.
COc1ccc(NC(=S)NC(NC(=O)c2cccc(Cl)c2)C(Cl)(Cl)Cl)c([N+](=O)[O-])c1 (stereo unspecified)	.	.	/	.	/
CCn1cc(Br)c(C(=O)Nc2ccc(C(=O)OC(C)C)cc2)n1	.	.	-21	.	.
COc1cc(OC)c(C2=NOC(C(=O)N3CCc4ccccc4C3)C2)cc1Cl (stereo unspecified)	.	.	-26	.	.
COCC(=O)N[C@H]1C=C[C@@H](CC(=O)NCc2ccc(Cl)cc2)O[C@H]1CO	/	/	.	/	/
CCc1ccc(-c2ccc(C(=O)O)c(C)n2)cc1	.	.	/	.	/
SMILES	ADAM10 inh	proKLK7 act	rRNA inh HTS	ADAM17 inh	FGF22 binding
CNC[C@H]1Oc2ncc(-c3ccc(OC)cc3)cc2C(=O)N([C@@H](C)CO)C[C@@H]1C	/	/	.	/	/
CC(=O)c1cccc(NC(=O)Nc2cnn(Cc3ccc(F)cc3)c2)c1	.	.	-22.2	.	.
N#Cc1ccc(NC(=O)COC(=O)c2cccc(S(=O)(=O)N3CCCC3)c2)cc1	.	.	.	.	43.2
CCOP(=O)(OCC)c1nc(-c2ccc(Cl)cc2)oc1NCc1ccccc1	.	.	.	.	43
O=C(C[C@H]1C=C[C@@H](NC(=O)C2CCOCC2)[C@H](CO)O1)Nc1ccccc1	/	/	.	/	/
COc1ccc(S(=O)(=O)Nc2ccccc2C(=O)NCc2cccnc2)cc1C	.	.	.	.	.
COc1ccc(NC(=O)COC(=O)c2cccc(S(=O)(=O)N(C)C)c2)cc1	.	.	.	.	43.0
N#Cc1ccc(/C=C/C(=O)c2ccccc2)cc1	.	.	.	.	.

Screening data from PubChem BioAssay.
